Records with an inconclusive call do not appear. Active and inactive are the calls of the source. How the source made its calls: active means hit-call score of the fitted dose curve at least 0.9, where 1 is the maximum; inconclusive means response in the unintended direction; inactive means score below 0.9.

Assay [1] in a line: TOX21_p53_BLA_p2_viability: Viability Assessment in the Tox21 HCT-116 p53 Agonism Beta-lactamase Assay, Phase 2 (AID 2283591).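 Further: compound exposure lasted 16 h at 37 °C; actives lower the ATP signal meaning cytotoxicity.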 In outline:
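Cytotoxicity readout: CellTiter-Glo ATP luminescence, 30 min at room temperature, after the beta-lactamase read. Cells were HCT116 exposed 16 h at 37C to compounds pin-transferred at 217-fold dilution from DMSO stocks.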

The nature of assay [2]: TOX21_p53_BLA_p3_viability: Viability Assessment in the Tox21 HCT-116 p53 Agonism Beta-lactamase Assay, Phase 3 (AID 2283593).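 Further: cells exposed to compound for 16 h before reading.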 The procedure, abridged:
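Cellular ATP was quantified by CellTiter-Glo luminescence, read after 30 min at room temperature. Beforehand, HCT116 cells (4000/well) received compound 5 h post-seeding, 217-fold diluted from DMSO, then incubated 16 h at 37C.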

Assay [3] concerns the target Cellular tumor antigen p53 (Homo sapiens) (UniProt P04637). The experiment in a line: TOX21_p53_BLA_p3_ratio: Tox21 HCT-116 p53 Agonism Beta-lactamase Assay, Ratio, Phase 3 (AID 2283596). The procedure, abridged: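 Cells were seeded at 4000/well, rested 5 h at 37C, then dosed with DMSO compound solutions (217-fold dilution) for 16 h. CCF4-AM substrate was loaded for 2 h at room temperature, and the 460/530 nm emission ratio was fitted for gain of signal versus DMSO.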

Assay [4] in a line: TOX21_p53_BLA_p4_viability: Viability Assessment in the Tox21 HCT-116 p53 Agonism Beta-lactamase Assay, Phase 4 (AID 2283597).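 Further: hits lower the luminescence signal meaning cytotoxicity.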 In outline: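 Readout: ATP luminescence (CellTiter-Glo), measured 30 min after reagent addition at RT. The reagent followed a 2 h CCF4-AM incubation, and the cells had been exposed to compound for 16 h at 37C.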
A short description of assay [5]: TOX21_p53_BLA_p5_viability: Viability Assessment in the Tox21 HCT-116 p53 Agonism Beta-lactamase Assay, Phase 5 (AID 2283600). In outline: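 Workflow: seed 4000 cells per well, wait 5 h, add compounds (DMSO, 217-fold dilution), incubate 16 h, load CCF4-AM 2 h, add CellTiter-Glo, read luminescence after 30 min.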
In assay [6] the target is Cellular tumor antigen p53 (Homo sapiens) (UniProt P04637). Kind of assay: TOX21_p53_BLA_p4_ratio: Tox21 HCT-116 p53 Agonism Beta-lactamase Assay, Ratio, Phase 4 (AID 2283601). In outline: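 Signal is the blue/green (460nm/530nm) ratio of cleaved versus uncleaved CCF4-AM substrate, read after 2 h substrate loading. Cells were HCT116 carrying the p53-responsive beta-lactamase reporter, dosed 16 h at 37C, 5% CO2; CellTiter-Glo measured in parallel.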

Assay [7] addresses Thyroid hormone receptor alpha (Rattus norvegicus) + Thyroid hormone receptor beta (Rattus norvegicus) (UniProt P18113+P63059). Kind of assay: TOX21_TR_LUC_GH3_Antagonist_Followup: Tox21 GH3 Thyroid Hormone Receptor Antagonism Luciferase Follow-Up Assay (AID 2283942). In outline:
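Loss of T3-driven (1.0 nM final) reporter activity in GH3 cells was read by ONE-Glo luminescence after 24 h incubation at 37C; 15-point compound series spanned 92 uM to 5nM final, 1,500 cells/well.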

The target of assay [8] is THRA (gene 7067) (UniProt P10827). Kind of assay: TOX21_TRA_COA_Antagonist_Followup_ratio: Tox21 Thyroid Hormone Receptor alpha Antagonism through Coactivator Recruitment Follow-Up Assay, Ratio (AID 2283953). The procedure, abridged:
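We measured antagonism of T3-type coactivator recruitment using a TR-FRET ratio (emission 520 and 495 nm) between a Tb-labelled anti-GST antibody on TRα LBD (2.5 nM) and SRC-2 peptide (200 nM). Activity was scaled between DMSO and T3 wells.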

Assay [9] addresses THRB (gene 7068) (UniProt P10828). The experiment in a line: TOX21_TRB_BLA_Antagonist_Followup_ratio: Tox21 Thyroid Hormone Receptor beta Antagonism Beta-lactamase (BLA) Follow-Up Assay, Ratio (AID 2283958). In outline:
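Using charcoal-stripped 2% FBS medium, human TRβ-LBD/GAL4 reporter HEK293T cells received test compounds for 18 h. The endpoint is the cleaved-to-uncleaved substrate ratio (460/530 nm).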

Assay [10] can be described thus: TOX21_TRB_BLA_Antagonist_Followup_viability: Viability Assessment in the Tox21 Thyroid Hormone Receptor beta Antagonism Beta-lactamase (BLA) Follow-Up Assay (AID 2283961). In outline: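 TRβ-bla HEK293T (human TRβ LBD fused to GAL4 DBD), 3,000 cells/well, 2% charcoal-stripped FBS, phenol red-free medium; 18 h compound exposure, 37C; CellTiter-Glo 30 min RT; luminescence, loss-of-signal readout.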

Assay [11] can be described thus: TOX21_TR_RXR_BLA_Antagonist_Followup_viability: Viability Assessment in the Tox21 Thyroid Hormone Receptor beta Retinoid X Receptor alpha (RXRa) Antagonism Beta-lactamase (BLA) Follow-Up Assay (AID 2283979). In outline:
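Follow-up compounds (11 concentrations, triplicate) were incubated 16 h at 37C/5% CO2 with HEK293T RXRa-bla cells seeded at 2,500/well in charcoal-stripped-serum medium. ATP content by CellTiter-Glo luminescence gave viability; curves fitted in both directions against DMSO.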

Assay [12] concerns the target PGR (gene 5241) (UniProt P06401). Kind of assay: TOX21_PR_BLA_Followup_Antagonist_ratio: Tox21 HEK293 Progesterone Receptor (PR) Antagonism Beta-lactamase Follow-Up Assay, Ratio (AID 2283934).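 Further: PR-UAS-bla HEK293T cells stimulated with 1 nM R5020 agonist for 16 hr.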 In outline:
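Measured in PR-UAS-bla HEK293T cells co-treated with compound and 1 nM promegestone for 16 hr; beta-lactamase ratio read after 2 h FRET substrate loading, with parallel CellTiter-Glo cytotoxicity.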

A short description of assay [13]: TOX21_PR_BLA_Followup_Agonist_viability: Viability Assessment in the Tox21 HEK293 Progesterone Receptor (PR) Agonism Beta-lactamase Follow-Up Assay (AID 2283935).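 Further: signal loss means lower viability so actives are cytotoxic.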 The procedure, abridged: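 Viability is read as CellTiter-Glo luminescence, where loss of signal indicates cytotoxicity. The cells are PR-UAS-bla HEK293T given compounds for 16 hr at 37C and 5% CO2, in the same wells used for the bla readout.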

Assay [14] can be described thus: TOX21_PR_BLA_Followup_Antagonist_viability: Viability Assessment in the Tox21 HEK293 Progesterone Receptor (PR) Antagonism Beta-lactamase Follow-Up Assay (AID 2283936).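 Further: cells exposed to compound with R5020 agonist for 16 h; hits lower the luminescence signal meaning cytotoxicity.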 The procedure, abridged: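 PR-UAS-bla HEK293T cells in medium with 2% charcoal-stripped FBS were treated with compounds plus R5020 for 16 hr at 37C. After the beta-lactamase read, CellTiter-Glo was added to the same wells and luminescence read after 30 min at room temperature.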

Assay [15] has as its target Cellular tumor antigen p53 (Homo sapiens) (UniProt P04637). Kind of assay: TOX21_p53_BLA_p5_ratio: Tox21 HCT-116 p53 Agonism Beta-lactamase Assay, Ratio, Phase 5 (AID 2283599). The procedure, abridged: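 Beta-lactamase reporter ratio (blue 460 nm over green 530 nm, 405 nm excitation) after 2 h CCF4-AM loading, in HCT-116 cells exposed 16 h at 37 C to compounds pinned at 217-fold dilution. Increases relative to DMSO baseline scored.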

Chain of Cellular tumor antigen p53 (Homo sapiens) (P04637 whole entry, looked up): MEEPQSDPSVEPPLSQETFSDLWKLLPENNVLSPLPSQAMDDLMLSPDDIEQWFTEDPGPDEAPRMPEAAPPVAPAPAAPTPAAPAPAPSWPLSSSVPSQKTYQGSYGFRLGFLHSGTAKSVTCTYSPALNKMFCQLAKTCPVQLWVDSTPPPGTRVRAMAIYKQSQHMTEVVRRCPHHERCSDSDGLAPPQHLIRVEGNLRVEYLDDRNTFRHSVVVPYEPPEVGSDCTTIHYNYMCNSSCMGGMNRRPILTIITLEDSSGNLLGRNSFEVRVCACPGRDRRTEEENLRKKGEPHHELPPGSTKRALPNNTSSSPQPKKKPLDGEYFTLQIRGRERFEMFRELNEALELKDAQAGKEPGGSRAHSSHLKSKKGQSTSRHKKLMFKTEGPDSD
Chain of THRB (gene 7068) (P10828 whole entry, looked up, the tested form may be a part): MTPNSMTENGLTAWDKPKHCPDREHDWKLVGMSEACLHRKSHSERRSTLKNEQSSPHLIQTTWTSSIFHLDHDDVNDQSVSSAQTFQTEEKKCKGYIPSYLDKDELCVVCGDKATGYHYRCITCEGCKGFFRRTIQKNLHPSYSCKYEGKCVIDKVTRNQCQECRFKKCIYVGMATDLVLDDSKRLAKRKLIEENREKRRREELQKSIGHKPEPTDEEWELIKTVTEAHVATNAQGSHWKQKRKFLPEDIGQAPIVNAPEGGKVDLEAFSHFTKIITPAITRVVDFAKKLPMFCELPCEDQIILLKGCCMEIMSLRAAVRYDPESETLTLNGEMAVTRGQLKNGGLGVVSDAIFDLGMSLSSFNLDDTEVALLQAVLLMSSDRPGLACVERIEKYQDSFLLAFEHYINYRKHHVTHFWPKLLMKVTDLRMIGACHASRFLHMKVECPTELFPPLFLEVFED
Chain of THRA (gene 7067) (P10827 whole entry, looked up, the tested form may be a part): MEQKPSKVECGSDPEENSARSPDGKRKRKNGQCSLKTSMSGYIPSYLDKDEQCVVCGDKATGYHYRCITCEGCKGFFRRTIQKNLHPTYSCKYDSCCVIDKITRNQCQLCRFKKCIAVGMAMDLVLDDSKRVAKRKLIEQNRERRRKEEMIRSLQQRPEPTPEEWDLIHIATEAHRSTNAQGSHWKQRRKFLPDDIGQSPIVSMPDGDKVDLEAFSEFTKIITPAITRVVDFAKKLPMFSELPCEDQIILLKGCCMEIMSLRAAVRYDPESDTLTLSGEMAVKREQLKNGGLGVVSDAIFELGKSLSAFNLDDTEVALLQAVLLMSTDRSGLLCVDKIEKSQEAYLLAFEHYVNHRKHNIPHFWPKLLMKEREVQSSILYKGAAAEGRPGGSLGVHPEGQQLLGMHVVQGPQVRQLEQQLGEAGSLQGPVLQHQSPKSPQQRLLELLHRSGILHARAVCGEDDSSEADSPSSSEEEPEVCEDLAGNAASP
Chain of PGR (gene 5241) (P06401 whole entry, looked up): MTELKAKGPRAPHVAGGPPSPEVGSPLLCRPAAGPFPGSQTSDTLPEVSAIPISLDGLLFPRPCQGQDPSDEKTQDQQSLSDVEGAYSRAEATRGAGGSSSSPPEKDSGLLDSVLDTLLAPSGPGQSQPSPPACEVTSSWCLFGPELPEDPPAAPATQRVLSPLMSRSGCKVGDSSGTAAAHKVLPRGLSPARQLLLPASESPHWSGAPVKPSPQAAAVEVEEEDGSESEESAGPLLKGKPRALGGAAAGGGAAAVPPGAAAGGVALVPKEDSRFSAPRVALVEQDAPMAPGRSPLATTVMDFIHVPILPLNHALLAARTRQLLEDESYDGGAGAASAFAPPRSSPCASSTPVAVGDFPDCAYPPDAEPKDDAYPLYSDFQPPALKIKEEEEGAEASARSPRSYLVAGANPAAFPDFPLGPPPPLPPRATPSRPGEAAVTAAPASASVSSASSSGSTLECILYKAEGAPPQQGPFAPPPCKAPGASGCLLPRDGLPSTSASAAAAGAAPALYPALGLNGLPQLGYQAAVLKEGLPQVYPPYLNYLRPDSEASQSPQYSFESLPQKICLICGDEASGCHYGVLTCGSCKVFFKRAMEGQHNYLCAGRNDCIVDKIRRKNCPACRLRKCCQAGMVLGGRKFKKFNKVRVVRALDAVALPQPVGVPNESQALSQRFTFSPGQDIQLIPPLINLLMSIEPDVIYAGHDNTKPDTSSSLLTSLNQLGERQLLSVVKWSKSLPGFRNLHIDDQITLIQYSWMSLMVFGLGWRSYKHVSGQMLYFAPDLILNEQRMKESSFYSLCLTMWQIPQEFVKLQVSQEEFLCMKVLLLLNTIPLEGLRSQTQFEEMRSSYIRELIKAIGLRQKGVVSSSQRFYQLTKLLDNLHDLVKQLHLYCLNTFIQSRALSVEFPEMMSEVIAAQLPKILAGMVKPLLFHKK

Consider `CC(C(=O)O)c1ccc(N2Cc3ccccc3C2=O)cc1` (stereo not given), for which the call in [1], in [2], in [3], in [4], in [5] and in assay [6] was inactive. The result in assay [7], in [8], in assay [9], in assay [10] and in assay [11] was inactive.
Take `CC(=O)OCC(=O)[C@@]1(OC(C)=O)[C@@H](C)C[C@H]2[C@@H]3C[C@H](F)C4=CC(=O)C=C[C@]4(C)[C@@]3(F)[C@@H](O)C[C@@]21C`: the compound was called inactive in assay [1], in assay [2], in [3], in [4], in [5] and in assay [12]. Besides, the call in [13] and in assay [14] was inactive.
Consider `Brc1c(NC2=NCCN2)ccc2nccnc12`, for which the compound was classed as inactive in [1], in [2], in [3], in assay [15], in assay [5] and in assay [6].
In the case of `OC(CCN1CCCCC1)(c1ccccc1)C1CC2C=CC1C2` (stereo not given), the outcome in [1], in assay [2], in assay [3], in assay [4] and in assay [5] was inactive.
In the case of `CN1CC(O)c2cc(N=NC(N)=O)c(O)cc21` (stereo not given), the result in [1], in [2], in assay [3], in assay [15] and in assay [5] was inactive.
For `CCCCC(=O)OCC(=O)[C@H]1[C@H](C)C[C@H]2[C@@H]3C[C@H](F)C4=CC(=O)C=C[C@]4(C)[C@@]3(F)[C@@H](O)C[C@@]21C`, the outcome in assay [1], in assay [2], in assay [3], in assay [4] and in assay [5] was inactive.
With `CC(=O)Oc1ccc([N+](=O)[O-])cc1CCl`, the compound was called inactive in [1], in [2] and in assay [15]. The half-maximal activity concentration (AC50) in [3] was 73.1 µM (active).
Turning to `COc1ccccc1OCC(O)CN1CCN(CC(=O)Nc2c(C)cccc2C)CC1` (stereo not given), the compound was classed as inactive in assay [1], in assay [2], in assay [3], in assay [4] and in assay [6].
With `CO[C@H]1C[C@H](O[C@H]2[C@H](C)[C@@H](O[C@@H]3O[C@H](C)C[C@H](N(C)C)[C@H]3OC(C)=O)[C@@H](C)C[C@]3(CO3)C(=O)[C@H](C)[C@@H](OC(C)=O)[C@@H](C)[C@@H](C)OC(=O)[C@@H]2C)O[C@@H](C)[C@@H]1OC(C)=O`, the call in assay [1], in [2], in assay [3], in assay [15] and in assay [5] was inactive.
Turning to `Cc1cccc(Oc2ccccc2)c1`, the compound was called inactive in assay [1], in assay [2], in assay [3], in assay [4] and in assay [6].
`CN1CCN(C2Cc3ccccc3Sc3ccc(Cl)cc32)CC1` (stereo not given): the figures for the AC50 in [1], in assay [2] and in assay [4] were 34.4 µM (active), 34.5 µM (active) and 34.3 µM (active), respectively. Further, the outcome in assay [3], in [5] and in [6] was inactive.
For the compound `CCCCOc1cc(C(=O)NCCN(CC)CC)c2ccccc2n1`, the compound was classed as inactive in assay [1], in assay [2], in [3], in assay [4] and in assay [6].
For `CC(=O)c1ccc2c(c1)N(CCCN1CCN(CCO)CC1)c1ccccc1S2`, the outcome in [1], in assay [2], in assay [3] and in [5] was inactive. In [4], the AC50 was 31.6 µM (active).
On to `CC(=O)OC(C)=O`, for which the result in assay [1], in [2], in [3], in assay [15] and in [5] was inactive.
Turning to `OCCSc1ccccc1`, the call in assay [1], in assay [2], in assay [3], in assay [4] and in assay [6] was inactive.
